Laboratory results from PubChem BioAssay (NCI).
About 83,000 compounds went through this panel and 20% of them were active in at least one assay; those are over-represented in the sample as a whole.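 Testing used 96-well plates and a 48-hour single-concentration exposure. Example: -40 means 40% of the starting cells died.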 Values without a mark were called inactive. Active and inactive are the calls of the source. The calls were made as follows: active = growth percent below 10; inactive = the rest.

How the values were obtained:
Assay in all cases: NCI-60 one-dose screen, 48 h (100 = growth as untreated, 0 = no growth, -100 = all killed)
Settings in all cases: 10 µM unless noted
[1] = tested on: NCI-H23 lung
[2] = tested on: NCI-H226 lung
[3] = tested on: NCI-H322M lung
[4] = tested on: HOP-62 NSCLC
[5] = tested on: NCI-H522 lung
[6] = tested on: A549/ATCC NSCLC
[7] = tested on: 786-0 renal
[8] = tested on: COLO 205 colon
[9] = tested on: DU-145 prostate
[10] = tested on: MALME-3M melanoma
[11] = tested on: MDA-MB-231 breast
[12] = tested on: SF-268 CNS
[13] = tested on: SF-295 CNS
[14] = tested on: SF-539 CNS
[15] = tested on: UACC-257 melanoma
[16] = tested on: M14 melanoma
[17] = tested on: HCT-15 colon
[18] = tested on: K-562 leukemia
[19] = tested on: RXF 393 renal
[20] = tested on: NCI-H460 lung

| SMILES | growth [1] | growth [2] [%] | growth [3] [%] | growth [4] | growth [5] | growth [6] | growth [7] | growth [8] | growth [9] | growth [10] | growth [11] | growth [12] | growth [13] | growth [14] | growth [15] | growth [16] | growth [17] | growth [18] | growth [19] | growth [20] |
| --- | --- | --- | --- | --- | --- | --- | --- | --- | --- | --- | --- | --- | --- | --- | --- | --- | --- | --- | --- | --- |
| OCCOc1c(Cl)cc(Cl)cc1Cl | 101% | 111 | 114 | 108% | 108% | 93.9% | 104% | 114% | 115% | 101% | 87.3% | 103% | 100% | 102% | 90.3% | 107% | 104% | – | – | – |
| Nc1cc(Cl)c(S(N)(=O)=O)cc1S(N)(=O)=O | 87.1% | 92.8 | 87.9 | 111% | 68.8% | – | 100% | 109% | 121% | 84.5% | 113% | 113% | 111% | 88.1% | – | 108% | 97.9% | 104% | – | – |
| O=C1/C(=C/c2ccc([N+](=O)[O-])o2)Oc2ccc(Br)cc21 | 74.1% | 98 | 75.6 | 94.3% | -66.1% (active) | 107% | 28.3% | 8.53% (active) | 72.1% | -28.3% (active) | 42.8% | 48.1% | 99.4% | 88% | 69.1% | 44.9% | 0.437% (active) | -1.79% (active) | -29.6% (active) | – |
| c1ccc(-c2nn[nH]n2)c(-c2ccc(CN3CCN(c4nsc5ccccc45)CC3)cc2)c1 | 85.7% | 105 | 96.7 | 110% | 69% | 98.6% | 110% | 114% | 97.5% | 108% | 88.6% | 98.3% | 94.1% | – | 99.8% | 108% | 82.9% | – | 113% | – |
| CC(=O)Oc1c(C)c(OC(C)=O)c2c(c1C(C)=O)OC1CC(=O)C(C(C)=O)=C(O)C21C (stereo not given) | 90.9% | 104 | 105 | 89.2% | 91.1% | 99% | 94.8% | 118% | 112% | 96.9% | 106% | 122% | 92% | 98.6% | 115% | – | 94.8% | 73.3% | 132% | – |
| O=C(/C=C/c1ccc(Cl)cc1)c1ccccc1 | 109% | 91 | 92.2 | 115% | 81.1% | 88.9% | 93.7% | 120% | 106% | – | 119% | 102% | 94.3% | 103% | 102% | 100% | 75.4% | 66.6% | – | – |
| COc1ccc2nc(NC(=O)c3cc(-c4ccc(F)cc4)n4nc(-c5ccccc5)cc4n3)sc2c1 | 53.6% | 84 | – | 61.4% | 95.8% | 77.1% | 90.8% | 76.3% | 78.1% | – | 72.8% | – | 61.6% | 66.6% | 80% | 81.9% | 90% | 93.5% | 118% | 79.2% |
| CCN(CC)CCNc1ccc(Cl)cc1Cl | 101% | 108 | – | 95.8% | 98.5% | 107% | 104% | 108% | 107% | 106% | 118% | 101% | 109% | 111% | 95% | 102% | 107% | 104% | 103% | 107% |
| COc1ccc2[nH]c(-c3ccccc3)cc2c1 | 98.9% | 96.5 | – | 115% | 74.1% | 96.2% | 103% | 110% | 101% | 122% | 90% | 110% | 105% | 103% | 87.5% | 112% | 97% | 76.5% | 100% | 111% |
| COc1ccc(/C=C2\COc3ccc(O)c(O)c3C2=O)cc1OC | 41% | 46.6 | – | 11.6% | -55.5% (active) | 31.7% | -17.8% (active) | 55.6% | 6.44% (active) | -57.4% (active) | -2.32% (active) | 9.74% (active) | 72.2% | -55.4% (active) | 31.4% | – | -39.4% (active) | 0.0834% (active) | – | 1.26% (active) |
| O=C(C=C=Nc1ccccc1)C(=O)N=C=Cc1ccccc1 | 63.3% | 67.7 | – | 90.5% | -82.5% (active) | 79.8% | 79.3% | 13.5% | 40.2% | -20.9% (active) | 94.6% | 69.1% | 99.3% | 85.1% | 43.3% | 44.2% | 11.4% | -18.8% (active) | -46% (active) | 92.2% |
| COC(=O)CCC1=C(C)C(C)=N/C1=C\c1[nH]c(-c2ccc[nH]2)cc1OC | 0.999% (active) | 20.7 | – | -3.16% (active) | -62.7% (active) | 11.1% | 10.1% | 12.9% | 9.9% (active) | – | -33.4% (active) | 25.3% | -44.6% (active) | -9.38% (active) | -1.25% (active) | 9.58% (active) | -2.64% (active) | -16.4% (active) | 23.3% | – |
| COc1cc2c(c(OC)c1OC)CCc1cnoc1-2 | – | 102 | 107 | 156% | 102% | 103% | 155% | 134% | 116% | 100% | 107% | 109% | 108% | 100% | 103% | 122% | 102% | 99.8% | 121% | 106% |
| COc1cc(C2=NN(C(C)=O)C(c3ccc(OC(C)=O)cc3OC(C)=O)O2)c(OC(C)=O)c2ccccc12 (stereo not given) | 38% | 27 | – | 24.3% | -7.78% (active) | 8% (active) | 11.2% | 10.4% | 26.8% | – | 34.2% | 19.7% | 22.2% | 7.95% (active) | -8.85% (active) | 5.99% (active) | 32.8% | 6.47% (active) | – | 9.82% (active) |
| C[C@@H]1CC[C@H]2[C@@H](C)C(O)O[C@@H]3O[C@]4(C)CC[C@@H]1[C@]32OO4 (stereo not given in full) | 15.4% | 69.8 | – | 59.4% | -8.88% (active) | 41.5% | 46.1% | 6.72% (active) | 75.1% | 28.3% | 77.4% | 52.7% | 26.4% | 33.6% | 38.3% | 29.8% | 10.7% | 10.8% | 49.3% | 30.6% |
| CN(C)c1ccc(/C=C(\C#N)c2nc3ccccc3c(=O)[nH]2)cc1 | 70.2% | 74.1 | – | 105% | 84.2% | 99.5% | 91.9% | 111% | 93% | 75.8% | 76% | 69.4% | 92.9% | 93.6% | – | 97.3% | 97.2% | 118% | 91.1% | 87.3% |
